Our source for the growth values is PubChem BioAssay (NCI).

Holding throughout (assay): NCI-60 one-dose screen, 48 h (100 = growth as untreated, 0 = no growth, -100 = all killed)
Test [1] relates to NCI-H23 lung. As to conditions: 10 µM unless noted.
The test system of test [2] is NCI-H226 lung. As to conditions: 10 µM unless noted.
Test [3] concerns NCI-H322M lung. The note with it: 10 µM unless noted.
For test [4], the system named is HOP-62 NSCLC. As to conditions: 10 µM unless noted.
Test [5] has as its system NCI-H460 lung. As to conditions: 10 µM unless noted.
The test system of test [6] is HOP-92 NSCLC. As to conditions: 10 µM unless noted.
Test [7] has as its system NCI-H522 lung. The note with it: 10 µM unless noted.
For test [8], the system named is A549/ATCC NSCLC. As to conditions: 10 µM unless noted.
Test [9] concerns 786-0 renal. The note with it: 10 µM unless noted.
Test [10] deals with COLO 205 colon. The note with it: 10 µM unless noted.
Test [11] concerns DU-145 prostate. As to conditions: 10 µM unless noted.
Test [12] concerns K-562 leukemia. The note with it: 10 µM unless noted.
Test [13] has as its system MALME-3M melanoma. As to conditions: 10 µM unless noted.
Test [14] relates to MDA-MB-231 breast. As to conditions: 10 µM unless noted.
Test [15] relates to RXF 393 renal. The note with it: 10 µM unless noted.
Test [16] has as its system SF-268 CNS. The note with it: 10 µM unless noted.
The test system of test [17] is SF-295 CNS. The note with it: 10 µM unless noted.
Test [18] concerns SF-539 CNS. The note with it: 10 µM unless noted.
Test [19] has as its system UACC-257 melanoma. The note with it: 10 µM.
Test [20] deals with M14 melanoma. As to conditions: 10 µM unless noted.

This is part of a sample that, as a whole, favours compounds with a hit. Of some 83,000 tested, about 20% had one in any assay.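 Step 1: grow cells in 96-well plates. Step 2: add test compound at a single concentration. Step 3: incubate 48 h. Step 4: record percent growth.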 Values without a mark were called inactive. Activity calls are given as the source filed them. How the source made its calls: active means growth percent below 10; inactive means the rest.

Turning to `CCN1CCN(c2cc(C(=O)Nc3nc4ccc(Oc5ccnc(C(=O)NC)c5)cc4s3)cc(C(F)(F)F)c2)CC1`, the growth in test [1] was 89.6%; in test [2] it was 90.8%; in [3], 95%; in test [4] it was 104%; in test [5], 46.4%; in [6] it was 91.1%. Further, the growth in [7] is 78.7%; in test [8] it was 86.5%; in test [9], 70%; in [10], 59.9%; in test [11], 85.8%; in test [12] it was 55.3%. Besides, the growth in test [13] was 75.7%; in [14], 86.2%; in [15], -15.6% (active); in test [16], 92.7%; in test [17], 83%; in test [18] it was 92.9%. The growth is 94.2% in test [19] and 67.7% in test [20].

For `N/C(=N\OC(=O)CSc1nc2ccccc2s1)c1ccc(Cl)cc1`, the growth was 97.7% in test [1]; 98% in test [2]; 101% in [3]; 88.2% in test [4]; 108% in test [5]; 98% in test [6]. For the same molecule, the growth is 95% in test [7]; 103% in test [8]; 102% in test [9]; 106% in test [10]; 105% in [11]; 99.1% in test [12]. Besides, the growth in test [13] is 105%; in test [14], 92%; in test [15], 122%; in [16], 96.2%; in [17], 104%; in [18], 95.5%. For the same molecule, the values for the growth in test [19] and in test [20] were 104% and 100%, respectively.

In the case of `COc1cc(/C=C2\SC(=O)NC2=O)ccc1OCC(=O)Nc1ccc(C(=O)/C=C/c2cc3ccccc3nc2Cl)cc1`, the growth in test [1] is 68.6%; in test [2] it was 96.2%; in test [3], 99.2%; in test [4], 107%; in [5] it was 96.3%; in test [6], 82.5%. The growth in [7] is 72.5%; in [8], 102%; in [9], 101%; in [10] it was 116%; in test [11], 96.9%; in test [12], 49.4%. Besides, the growth is 89% in test [13]; 88.6% in [14]; 77.1% in [15]; 85.8% in test [16]; 87% in test [17]; 83.2% in test [18]. For the same molecule, the growth in test [19] was 86.3%; in [20] it was 85.6%.

Consider `COc1ccc(N)cc1C(=O)Nc1cccc(-c2cc(=O)c3c(OC)c(OC)c(OC)cc3o2)c1`, for which the growth in [1] was 63.7%; in [2], 61.7%; in test [3] it was 72.5%; in test [4], 69.6%; in test [5], 61.5%; in test [6], 8.78% (active). For the same molecule, the growth is 60.5% in test [7]; 69.3% in [8]; 53.8% in test [9]; 84.7% in test [10]; 59.1% in test [11]; 46.6% in [12]. In addition, the growth in test [13] was 89.4%; in test [14], 60.2%; in test [15] it was 50.4%; in [16], 68.3%; in test [17], 63.8%; in test [18], 64.4%. Besides, the growth in [19] was 98.9%.

With `C=CCn1c(SCC(=O)c2ccc(OC)cc2)nnc1-c1ccc(OC)cc1`, the growth is 97.6% in test [1]; 87.1% in test [2]; 97.4% in [3]; 102% in [4]; 102% in [5]; 88.9% in test [6]. Further, the growth is 99% in test [7]; 99.2% in [8]; 99.4% in [9]; 98.8% in test [10]; 99.8% in test [11]; 94.7% in test [12]. The growth in test [13] is 96.4%; in test [14], 94.9%; in test [15], 87.9%; in [16], 95.2%; in test [17], 97.7%; in test [18] it was 100%. For the same molecule, the growth in test [19] is 96.8%; in [20], 90.9%.

Regarding `COc1cc(/C=C/C(=O)c2ccc(NC(=O)CSc3nnc(-c4ccc5nc(-c6ccccc6)[nH]c5c4)o3)cc2)cc(OC)c1OC`, the growth in [1] is 92.7%; in test [2] it was 99.3%; in test [3], 96.9%; in test [4], 114%; in test [5], 92.5%; in test [6], 142%. Also, the growth in test [7] is 95.3%; in [8], 105%; in test [9] it was 75.4%; in test [10] it was 115%; in test [11] it was 91%; in test [12] it was 58.3%. The growth in test [13] is 109%; in test [14], 93.6%; in test [15] it was -6.89% (active); in test [16], 97.7%; in test [17], 105%; in [18], 82.5%. The growth in test [19] was 87.6%.

`Cc1ccc(S(=O)(=O)N/N=C/c2cn(-c3ccc(F)cc3)nc2-c2ccc(S(C)(=O)=O)cc2)cc1`: the growth in [1] was 104%; in [2], 102%; in test [3] it was 106%; in test [4] it was 101%; in test [5], 108%; in test [6] it was 89.7%. Further, the growth is 95.3% in test [7]; 101% in test [8]; 100% in test [9]; 107% in test [10]; 114% in test [11]; 102% in [12]. In addition, the growth in test [13] was 71%; in [14], 104%; in test [15], 117%; in test [16], 104%; in test [17], 103%; in test [18] it was 97.7%. Besides, the growth in test [19] is 99.3%.
